Experimental data as given in PubChem BioAssay AID540333 (Southern Research Specialized Biocontainment Screening …, 2011).
Hit rate of the full screen: of about 10,000 compounds, about 320 (3.2%) were called active. What follows is part of a selection rich in actives, with near analogues and random picks from the rest. A number with no mark means an inactive call. Cut-off read from the data, not from the text of the source: active = CPE inhibition mostly above about 9.1% (no sharp cut-off); inactive = mostly below about 7.2%.

test: Dengue virus cytopathic effect inhibitors, cell-based, CPE readout, HTS (AID 540333); details: Dengue virus CPE inhibition in host cells, at 20 µM; hits give high values

SMILES	CPE inhibition
CC(C)(C)c1ccc(S(=O)(=O)N2CCCCC2)cc1	9.75% (active)
CC(C)(C)c1nnc(N/N=C/c2ccc(Br)cc2)n(N)c1=O	27.6% (active)
Cc1ccc(C2(CCN)CCOC(C(C)C)C2)cc1 (stereo not given)	7.74% (active)
CCC1Nc2ncnc(N3CCOCC3)c2N(Cc2ccc(Br)cc2)C1=O (stereo not given)	inactive
COc1ccc(-c2nn(-c3ccccc3)cc2/C=C(/C#N)C(N)=O)cc1[N+](=O)[O-]	inactive
Cc1ccc(C=Nc2ccccc2C(=O)Nc2ccccc2)cc1	0.36%
Cc1ccc(CN2CCN(CC(=O)N/N=C/c3c[nH]c4ccccc34)CC2)cc1	0.79%
CCOC(=O)/C=C/[C@H]1CC(c2ccccc2)(c2ccccc2)CO1	0.15%
Cc1ccc2c([N+](=O)[O-])cccc2n1	inactive
Cc1ccc(S(=O)(=O)N2CCCCCC2)cc1[N+](=O)[O-]	inactive
COc1ccc(NC(=S)Nc2ccc(OCc3ccccc3)cc2)c(OC)c1	5.78%
COc1cc(OC)cc(-c2c(-c3ccc(F)cc3)c3cc(-c4cnc(OC)nc4)ccc3n2C)c1	2.91%
c1nc(N2CCC3(CC2)OCCO3)c2[nH]cnc2n1	inactive
Cc1csc(NC(=O)[C@@H](NC(=O)c2ccccc2)C(C)C)n1	0.86%
CCOCC(O)CNc1ccccc1 (stereo not given)	inactive
CC(C)OC(=O)/C(=C/c1ccc(Br)cc1)NC(=O)c1ccco1	inactive
CCO[C@H]1OC(C(N)=O)=C[C@@H](C(C)(C)C)[C@@H]1CCCO	inactive
S=C(NCCN1CCOCC1)Nc1ccccc1Cl	inactive
O=C(CNC1=NCCC1)c1ccc(Cl)cc1	0.59%
COc1cccc(SCc2noc(C(=O)NCCC(C)C)c2C(=O)NCCC(C)C)c1	23% (active)
O=C(NCCc1ccccc1)C(=O)Nc1nccs1	0.515%
CCOc1ccc(NS(=O)(=O)c2cc(NC(=O)CCS(=O)(=O)c3ccc(C)cc3)ccc2OC)cc1	0.21%
COc1ccc(CCN(C)c2ccc(S(=O)(=O)N3CCCC3)cc2[N+](=O)[O-])cc1OC	inactive

SMILES	CPE inhibition
CC(C)c1ccccc1NC(=O)COC(=O)Cc1c[nH]c2ccccc12	inactive
Cc1ccccc1NC(=O)CSC1=NCCN1	inactive
COc1ccc(C2=NN(C(=O)/C=C/c3ccccc3)C(c3ccccc3)C2)c(OC(C)=O)c1 (stereo not given)	8.13%
CSc1ccc(/C=C(\C#N)C(=O)NC2CCCCC2C)cc1 (stereo not given)	18.5% (active)
COc1ccc(-c2cn(-c3ccccc3)c3[n+]2CCS3)cc1	7.46%
COc1ccc(NCc2ccccc2[N+](=O)[O-])cc1OC	1.54%
CCCCNC(=O)c1onc(CSc2cccc(OC)c2)c1C(=O)NCCCC	20.1% (active)
Cc1ccc(C(=O)CCC(=O)Nc2ccc(Cl)c(S(=O)(=O)Nc3cccc(Cl)c3)c2)cc1	4.45%
Cc1ccc(NC(=O)c2ccc(NCCN)c([N+](=O)[O-])c2)cc1Cl	0.22%
Fc1cccc2sc(Nc3nc4cc5c(cc4s3)OCO5)nc12	13.5% (active)
COC(=O)[C@@]12CCCCN1[C@H](c1ccc(-c3ccc(Cl)c(Cl)c3)cc1)[C@H]1C(=O)N(C)C(=O)[C@H]12	26.6% (active)
O=[n+]1cc(-c2ccccc2)n([O-])c2c1CCCCC2	0.81%
S=C(NCCc1ccccc1)Nc1ccc(Br)cc1	3.17%
CCOC(=O)C1=C(Nc2ccccc2)CC(C)(O)C(C(=O)OCC)C1c1ccccc1 (stereo not given)	0.14%
O=C(Nc1cccc(-c2nc3ccccc3s2)c1)C1=COCCO1	inactive
COc1ccc2c(c1)C(=O)N1[C@H]3c4cc(OC)ccc4OC[C@@H]3[C@H](c3ccccc3)[C@]1(C)C(=O)N2	7.37%
O=C(c1cc([N+](=O)[O-])ccc1N1CCCCC1)N1CCCC1	0.545%
O=C(C1=NN[C@@H]2C(=O)N(c3cccc(C(F)(F)F)c3)C(=O)[C@H]12)C(c1ccccc1)c1ccccc1	0.31%
O=C(Nc1nc(-c2ccc(-c3ccccc3)cc2)cs1)C1=COCCO1	1.39%
O=C(Oc1ccccc1N1C(=O)C2CC=CCC2C1=O)c1ccc(Br)cc1 (stereo not given)	0.075%
O=C(COC(=O)c1oc2ccccc2c1COc1ccccc1)NCCN1C(=O)CSC1=O	1.47%
O=C(Cc1cccs1)N/N=C/c1ccco1	0.08%
O=C(COC(=O)c1c(Cl)ccc(Cl)c1Cl)NC(=O)NCc1ccccc1	0.78%

SMILES	CPE inhibition
CCc1nnc(N2C(=O)c3ccc(Oc4ccc([N+](=O)[O-])cc4)cc3C2=O)s1	0.2%
Cc1ccc(NC(=O)COC(=O)C2(c3ccc(Cl)cc3)CCCC2)cc1	10.5% (active)
COc1ccc(CCNC(=O)COC(=O)C2CCCCC2)cc1	0.035%
O=[N+]([O-])c1ccc(CSc2nnc(Cc3ccccc3)n2-c2ccc(F)cc2)cc1	3.26%
O=C1CC(c2ccc(Cl)cc2)SC(N(c2ccccc2)c2ccccc2)=N1 (stereo not given)	23.9% (active)
Cc1cccc(Oc2nc(CN3CCOCC3)nc3sc4c(c23)CCCC4)c1	15.4% (active)
CCOC(=O)N(NC(=O)C(O)(c1ccccc1)c1ccccc1)c1ccccc1	2.6%
CCOC(=O)c1c(C)[nH]c(C(=O)COC(=O)[C@H](C)NC(=O)c2ccccc2Cl)c1C	0.24%
CCOC(=O)CN1C(=O)N[C@@H](c2ccco2)C(C(C)=O)=C1C	1.53%
COc1cc(C(=O)NCC(c2ccco2)N(C)C)cc(OC)c1OC (stereo not given)	0.055%
Cc1cccc(NC(=S)N(Cc2cccs2)Cc2cc3cc(C)cc(C)c3[nH]c2=O)c1	3.13%
CN(CC(=O)Nc1ccc(F)cc1)c1ccc(S(=O)(=O)N2CCCCC2)cc1[N+](=O)[O-]	2.78%
O=C(Nc1ccc(Cl)c(C(F)(F)F)c1)[C@@H]1CC=C[C@@H]2CCN(Cc3ccc(Cl)c(Cl)c3)C(=O)[C@@H]21	9.69%
Cc1ccc(O)c(-c2cc(C(=O)Nc3ccc(S(=O)(=O)Nc4nc(C)cc(C)n4)cc3)[nH]n2)c1	inactive
COc1cc(C(=O)NC(=S)NC(C)C)cc(OC)c1OC	inactive
COC(=O)c1ccc(CSc2nnc(NC(=O)C3CC(=O)N(Cc4ccc(C)cc4)C3)s2)cc1 (stereo not given)	0.19%
CC(C(=O)NCC1CCCCC1)N1CCN(S(=O)(=O)/C=C/c2ccccc2)CC1 (stereo not given)	0.61%
COC(=O)c1ccc(NC(=O)CSC2=NCCN2)cc1	0.235%
O=C1c2cccc(OCc3ccc(F)cc3)c2CCN1Cc1ccc(F)cc1	7.61%
CCOC(=O)c1c(NC(=O)CSC(=S)N2CCOCC2)sc(C)c1C	0.065%
CCOc1ccc(N=C2NC(=O)/C(=C/C(=O)OC)S2)cc1	0.935%
COc1ccc(-c2c(-c3cc(OC)cc(OC)c3)n(C)c3ccc(-c4cccc5[nH]ccc45)cc23)cc1	3.95%
CCOc1cccc(/C=N/NC(=S)Nc2cc(S(=O)(=O)N3CCOCC3)ccc2N2CCOCC2)c1O	inactive

SMILES	CPE inhibition
COc1ccc(C(=O)N[C@H](C(=O)Nc2nc3c(s2)CCCC3)C(C)C)cc1	18.9% (active)
CSCCC(NC(=O)c1ccc(Cl)cc1)C(=O)OCC(=O)Nc1cc(Cl)ccc1C (stereo not given)	0.1%
CN(CC(=O)Nc1ccccc1Cl)C(=O)CSc1nc2ccccc2s1	inactive
CCOc1ccc(NCc2nnc(SCC(=O)Nc3nc(-c4ccccc4)cs3)n2-c2ccccc2)cc1	0.01%
O=C(COc1cccc2c1CCN(Cc1ccc(Br)cc1)C2=O)NCc1ccco1	13.9% (active)
O=C(O)CCC(=O)Nc1ccccc1C(=O)NCc1ccccc1	1.71%
S=C(NCc1ccncc1)Nc1ccc(Cl)cc1	0.775%
O=C1C2C3C=CC(c4ccccc4)(C2C(=O)N1c1cccc(Cl)c1)C1C(=O)N(c2cccc(Cl)c2)C(=O)C31 (stereo not given)	25.2% (active)
CCCCCC[n+]1c(-c2ccccc2)csc1Nc1ccccc1	7.19%
COc1cccc(NC(=O)CN2C(=O)C(c3ccc(C)cc3)=NC23CCCCCC3)c1	3.59%
Cc1ccc(S(=O)(=O)N(CC(=O)Nc2ccccc2-c2ccccc2)c2ccc(C)cc2C)cc1	10.8%
O=C(CCC(=O)NCCCc1ccccc1)NCCCc1ccccc1	inactive
C#Cc1ccc([C@@H]2C=C(C(=O)O)O[C@H](OCC)[C@H]2CCCO)cc1	1.06%
O=C(NNS(=O)(=O)c1ccc2ccccc2c1)NC1CCCCC1	inactive
COc1ccc(C(C(=O)Nc2ccc3c(c2)OCO3)N(C)C(=O)Cc2c[nH]c3ccccc23)cc1 (stereo not given)	25.8% (active)
CCOC(=O)c1cc(-c2ccccc2)sc1NC(=O)CC	inactive
Cc1ccc(C)c(N(CC(=O)Nc2ccccc2C(=O)NCc2ccco2)S(=O)(=O)c2ccccc2)c1	0.06%
CCN1CCS/C1=C/C=C/C1=[N+](CC)CCS1	0.14%
COc1cc2cc(CN(Cc3cccs3)C(=S)Nc3ccccc3)c(=O)[nH]c2cc1OC	6.21%
O=C(CNC(=O)c1cccc(Cl)c1)N/N=C/C=C/c1ccccc1	0.175%
CCOc1ccc(Oc2c(/C=N/NC(=O)COc3ccccc3OC)c(C)nn2-c2ccccc2)cc1	inactive
